Reference: PubChem BioAssay

What follows are compounds tested on Plasmodium falciparum Sir2 (PF13_0152, Sir2A) (assay: pfSir2 binders on small-molecule microarrays, primary screen, biochemical, small-molecule microarray, 635 nm fluorescence (AID 1098;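 note: score merges spot fluorescence intensity with its signal-to-noise ratio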)). Details: small-molecule microarray binding, fluorescence 635 nm; higher = more signal.

Row | Compound | composite z-score
1 | COC(=O)CC=C[C@@H](C)[C@@H](C=NOC(C)CN1CCCc2nc(C)c(C)cc21)OC (stereo not given in full) | 0.465
2 | CC(C)(C)N1C(=O)[C@H]2[C@H]3[C@H](O)[C@H](O)CC(=NO[C@@H]4O[C@H](CO)[C@@H](O)[C@H](O)[C@H]4O)[C@H]3CC[C@H]2C1=O | 0.0937
3 | C#CCCCON=C1C[C@@H](O)[C@@H](O)[C@@H]2[C@@H]3C(=O)N(C(C)(C)C)C(=O)[C@@H]3CC[C@H]12 | 0.115
4 | CCOC(=O)NN=C1C[C@@H](O)[C@@H](O)[C@@H]2[C@@H]3C(=O)N([C@@H](C)c4ccccc4)C(=O)[C@@H]3CC[C@H]12 | 0.209
5 | COC(=O)[C@@H]1CC[C@H](C)[C@@H](c2ccc(C)cc2)N1C(=O)c1ccc(C=NO[C@H](C)c2cn([C@H](CO)Cc3ccccc3)nn2)cc1 | 0.652
6 | CCOC(=O)CCN1C(=O)[C@H]2[C@H]3[C@H](O)[C@H](O)CC(=NNC(=O)OCc4ccccc4)[C@@H]3CC[C@H]2C1=O | 0.205
7 | CC(C)=CCCC(C)=CCON=C1C[C@@H](O)[C@@H](O)[C@@H]2[C@@H]3C(=O)N(c4ccc(F)cc4F)C(=O)[C@@H]3CC[C@@H]12 | 0.476
8 | CCc1cc2c(nc1CC)CCN(CCC(C)=NO[C@H](C)c1cn([C@H](CO)Cc3ccccc3)nn1)C2 | 0.536
9 | COC(=O)[C@H](C)NC(=O)CCC1CC(OC(=O)NCCc2ccc(F)cc2)CC2(CCCC(COC(=O)NCCC(C)C)O2)O1 (stereo not given in full) | 0.597
10 | CCN1C(=O)[C@@H]2[C@H]3C(=CC[C@@H]2C1=O)C1(OCCCO1)[C@H]1O[C@H]1[C@H]3O | 0.416
11 | CCCNC(=O)OC[C@H]1O[C@H](CCON=C(C)CCN2CCc3nc(CC)c(CC)cc3C2)C=C[C@@H]1Oc1ccc(OC)cc1 | 0.865
12 | COc1cccc([C@H]2Oc3ccc(OC)cc3C(=NO[C@H](C)c3cn([C@H](CO)Cc4ccccc4)nn3)[C@@H]2O)c1 | -0.42
13 | Cc1ccc(S(=O)(=O)n2c3ccccc3c3nnc(C(=O)c4ccccc4)nc32)cc1 | -0.0568
14 | CCOC(=O)[C@H](Cc1ccccc1)NC(=O)CCC1CC(OC(=O)NCc2ccc3c(c2)OCO3)CC2(CCCC(COC(=O)NCCc3ccccc3OC)O2)O1 (stereo not given in full) | 0.604
15 | Cn1c(=O)n2n(c1=O)[C@H]1[C@H](O)[C@@H]3O[C@@H]3C(=O)[C@H]1CC2 | 0.269
16 | C[C@@H]1CC[C@H]2C(=O)O[C@@H](Cc3ccccc3)CN2[C@H]1c1ccc(Br)cc1 | 0.666
17 | CCOC(=O)[C@H](CC(C)C)NC(=O)CCC1CC(OC(=O)NCCc2ccc(F)cc2)CC2(CCCC(COC(=O)NCCc3ccc(Cl)cc3)O2)O1 (stereo not given in full) | 0.654
18 | CO[C@H]1COC(=O)[C@H](C)NC(=O)CC=C[C@@H](C)[C@H](OC)COC(=O)[C@@H](OCc2ccccc2)C=C[C@@H]1C | 0.68
19 | C#CCCCON=C1C[C@@H](O)[C@@H](O)[C@@H]2[C@@H]3C(=O)N(c4ccc(F)cc4F)C(=O)[C@@H]3CC[C@H]12 | 0.87
20 | O=C1C[C@@H](O)[C@@H](O)[C@@H]2[C@@H]3C(=O)N(Cc4ccc5c(c4)OCO5)C(=O)[C@@H]3CC[C@H]12 | 0.063
